Compounds without any hit were thinned out: in the full panel of roughly 79,000, 15% have a hit. Cut-off read from the data, not from the text of the source: active = growth inhibition above about 70%; inactive = the rest.
How the values were obtained:
[1] = NCI Yeast Anticancer Drug Screen. Data for the rad50 strain (AID 155);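 note: 0% = growth of vehicle-only cultures of the same strain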; details: S. cerevisiae rad50 strain growth inhibition; at 50.0 µM; active compounds read high
Summary of the method: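 A DNA repair-deficient yeast mutant serves as the test organism; compound-induced growth inhibition is calculated against vehicle-treated cells.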

[2] = NCI Yeast Anticancer Drug Screen. Data for the mec2-1 strain (AID 157); details: S. cerevisiae mec2-1 strain, at 50.0 µM, active compounds read high
Summary of the method: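 Test agents were screened against the mec2-1 yeast strain, with defined DNA repair or cell cycle alteration. Growth was scored as inhibition against vehicle-only controls.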

[3] = NCI Yeast Anticancer Drug Screen. Data for the sgs1 mgt1 strain (AID 161);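 note: 0% = growth of cultures given vehicle only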; details: S. cerevisiae sgs1 mgt1 strain, at 50.0 µM, active compounds read high
Summary of the method: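 Genetically altered yeast, compound exposure, growth inhibition relative to vehicle.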

[4] = NCI Yeast Anticancer Drug Screen. Data for the cln2 rad14 strain (AID 165);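 note: 0% = growth equal to vehicle treated cultures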; details: S. cerevisiae cln2 rad14 strain, at 50.0 µM, active compounds read high
Summary of the method: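 Growth of compound-exposed yeast (cln2 rad14 genotype) measured and expressed as inhibition relative to vehicle.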

[5] = NCI Yeast Anticancer Drug Screen. Data for the bub3 strain (AID 167); details: S. cerevisiae bub3 mutant strain, at 50.0 µM, active compounds read high
Summary of the method: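 Inhibition values come from growth of compound-treated mutant yeast normalised to vehicle-treated controls.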

[6] = NCI Yeast Anticancer Drug Screen. Data for the mlh1 rad18 strain (AID 175); details: S. cerevisiae mlh1 rad18 strain growth inhibition; at 50.0 µM; active compounds read high
Summary of the method: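 In this whole-cell yeast screen, a strain with altered DNA damage repair is challenged with compound, and its growth is measured against matched vehicle-treated controls.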

Measured: growth inhibition

Brc1ccc(-c2[nH]c3ccccc3c2N=Nc2ccccc2)cc1
inactive: [1] 0.85% | [2] -9.6% | [3] 6.45% | [4] -7% | [5] -11.1% | [6] -56.7%

N#C/C(C(=O)NCc1ccccc1)=C(/N)N1CCCC1
inactive: [1] -4.95% | [2] -16.2% | [3] 0.25% | [4] -16.6% | [5] -5.3% | [6] -0.15%

CN(C)c1nc2ccc(Cl)cc2c(=O)[nH]1
inactive: [1] 6.25% | [2] 4.55% | [3] -14% | [4] 3.55% | [5] -17.9% | [6] 3.9%

COc1ccc(/C=N/NS(=O)(=O)c2ccc(/C=C3\NC(=O)N(C)C3=O)cc2)cc1
inactive: [1] -10.5% | [2] 22.1% | [3] -21.9% | [4] 6.5% | [5] -23.7% | [6] 27.1%

COc1ccc(NC(=O)CSc2nnc(-c3ccc(NC(C)=O)cc3)o2)cc1
inactive: [1] 22.5% | [2] 2.2% | [3] 35.6% | [4] 22.2% | [5] 36% | [6] 0.55%

CC(C)=CCOc1cc(NC(=S)c2ccsc2C)ccc1Cl
inactive: [1] -40.6% | [2] -24.6% | [3] -34.1% | [4] -22.4% | [5] -19.1% | [6] -36.3%

CCCCCCCCCCCCCCCC(=O)O[C@@H]1[C@@H](C)[C@@]2(O)[C@@H](C=C(CO)C[C@]3(O)C(=O)C(C)=C[C@@H]23)[C@H]2[C@]1(OC(C)=O)[C@]2(C)CO
inactive: [1] 14.8% | [2] 2.75% | [3] 20.1% | [4] 30.9% | [5] 21.1% | [6] -71.2%

CCCNS(C)(=O)=O
inactive: [1] 7.25% | [2] 1.2% | [3] 10.2% | [4] 3.15% | [5] 11.1% | [6] 3.6%

NC1=NNC(=O)/C1=C/c1ccccc1
inactive: [1] 16.6% | [2] 5.85% | [3] 0.55% | [4] -17.1% | [5] -10.2% | [6] 22.2%

COc1cc(C#N)cc(OC)c1OC
inactive: [1] 26% | [2] -14.8% | [3] 2.85% | [4] 1.45% | [5] 1.85% | [6] -12.2%

CN(C)CC1CCCC/C1=N\OC(=O)c1ccccc1 (stereo not drawn)
inactive: [1] -6.9% | [2] -13.8% | [3] 4.15% | [4] 6.25% | [5] 5.8% | [6] 8.1%

CCOC(=O)c1ccnc(F)c1
inactive: [1] 3.8% | [2] -15.7% | [3] -6.15% | [4] -8.8% | [5] 1% | [6] 3.6%

CCCCCCCC(CCCCCCC)C(=O)OCCO
inactive: [1] -7.4% | [2] -7.9% | [3] 3.7% | [4] -21.8% | [5] -4.95% | [6] -5.6%

Cc1cccc(C)c1NC(=S)N(CCC#N)Cc1ccccc1
inactive: [1] 6.8% | [2] 1.45% | [3] 1.9% | [4] -4.55% | [5] 12.3% | [6] -11.1%

Cc1cc(=O)n2[nH]nnc2n1
inactive: [1] 10.5% | [2] 17.6% | [3] 26.4% | [4] 13.2% | [5] 12.5% | [6] 14.2%

N#CCCN(CCC#N)c1nc(-c2ccccc2)nc(N(CCC#N)CCC#N)n1
inactive: [1] -1.95% | [2] -16.6% | [3] -1.75% | [4] 0.9% | [5] 2.75% | [6] 15.1%

CCC(=O)Oc1ccccc1OC(=O)CC
inactive: [1] 35.9% | [2] 18.3% | [3] 21% | [4] 11.6% | [5] 1.9% | [6] 45.2%

Nc1nc(N)c(N)c(Nc2ccc(Cl)cc2)n1
inactive: [1] 27.5% | [2] 22.3% | [3] 9% | [4] 21.4% | [5] -1.95% | [6] 2.5%

COC(=O)c1ccc2c(ccc[n+]2C)c1
inactive: [1] -0.6% | [2] 21.3% | [3] -7.05% | [4] 4.8% | [5] -3.45% | [6] 2.3%

CCOC(=O)c1nn2c(nc1=O)sc1ccc3ccccc3c12
inactive: [1] -22% | [2] -5.7% | [3] 7.8% | [4] 32.1% | [5] 25% | [6] 2.05%

Cn1nnc(/N=C/c2ccccc2)n1
inactive: [1] 5.85% | [2] -8.1% | [3] -6.25% | [4] -19.1% | [5] 4.75% | [6] 11.4%

O=C(N/N=C(\C1=Nc2ccc(Cl)cc2NC1O)C(O)/C=C/c1ccccc1)c1ccncc1 (stereo not drawn)
inactive: [1] 17.6% | [2] 3.95% | [3] -8.8% | [4] -20.7% | [5] -4% | [6] 7.7%

CCOC(=O)C1(C)OC1c1ccc([N+](=O)[O-])cc1 (stereo not drawn)
inactive: [1] -16.3% | [2] 5.45% | [3] -4.5% | [4] -15.6% | [5] -9.85% | [6] -9.85%

CCOC(=O)/C=C1\NC(=O)N(CCCCCCN2C(=O)N/C(=C\C(=O)OCC)C2=O)C1=O
inactive: [1] 44.7% | [2] 13.3% | [3] 39.2% | [4] 7.95% | [5] -1.95% | [6] 29.9%

CNC(=O)Nc1cc2c3c(c1)CCCN3CCC2
inactive: [1] -16.8% | [2] -36.6% | [3] -9.45% | [4] -15.8% | [5] -9.55% | [6] -8.3%

O=C(CCCl)Nc1cccc(CCC(=O)c2ccccc2NC(=O)CCCl)c1
inactive: [1] -8.1% | [2] -18.1% | [3] -4.2% | [4] -15.9% | [5] -7.1% | [6] -10.4%

CN1CCCC(CO)C1 (stereo not drawn)
inactive: [1] -10.8% | [2] -10.2% | [3] -7.65% | [4] 6.95% | [5] 7.75% | [6] -5.3%

CCOCCOCCOC(=O)CC(C)=O
inactive: [1] 3.45% | [2] 24.9% | [3] 5.5% | [4] -22.3% | [5] -11.8% | [6] -11.5%

O=C(CCN(CCC(=O)c1ccccc1)CCC(=O)c1ccccc1)c1ccccc1
inactive: [1] 22.2% | [2] 11.8% | [3] -5.05% | [4] -31.3% | [5] 0.9% | [6] 26.9%

O=C1CSC(c2ccccn2)N1CCN1C(=O)CSC1c1ccccn1 (stereo not drawn)
inactive: [1] 7.4% | [2] -0.85% | [3] -15.9% | [4] -4.35% | [5] -8.05% | [6] 6.65%

OCC(Cl)(Cl)C(Cl)(Cl)CO
inactive: [1] 8.2% | [2] -14.5% | [3] -12.7% | [4] -0.95% | [5] -28.6% | [6] -17.8%

COc1ccc(C2c3cc4c(cc3OC(O)(CO)C2C(=O)O)OCO4)c(OC)c1OC (stereo not drawn) (tested in a mixture with another compound)
inactive: [1] 0.2% | [2] -4% | [3] 6% | [4] -15.5% | [5] -18.3% | [6] 9.65%

COC(=O)/C=C/c1ccc2c(c1)CCC2
inactive: [1] -35.5% | [2] -30.9% | [3] -13.8% | [4] 14.6% | [5] 31.7% | [6] -1.35%

O=C(O)CCc1nc[nH]c1[N+](=O)[O-]
inactive: [1] -33.3% | [2] -10.6% | [3] -7.55% | [4] -44.9% | [5] 11.1% | [6] 8.1%

Cc1c(Cl)ccc2c1NC(=O)C2(O)C1Cc2ccccc2C1=O (stereo not drawn)
inactive: [1] 44.5% | [2] 21.1% | [3] 37.5% | [4] 34% | [5] 15.1% | [6] 28%

Cc1cccc(CN(C)C)c1C=C(c1ccccc1)c1ccccc1
inactive: [1] 11.9% | [2] -1% | [3] 10.6% | [4] -0.05% | [5] 8.7% | [6] 33%

COc1cc(Br)c(C2SCC(=O)N2c2nncs2)cc1OC (stereo not drawn)
inactive: [1] 1.55% | [2] 11.3% | [3] 7.9% | [4] 0.7% | [5] -2.15% | [6] 26.6%

NC(=O)NC(=O)Cc1ccc(N)cc1
inactive: [1] 4.6% | [2] -9.1% | [3] 1.9% | [4] 1.1% | [5] 4% | [6] -4.9%
